Assay results published in PubChem BioAssay.
Active and inactive are the calls of the source.

Key:
[1] = binders of probe aFSTL3 on microarray, primary screen, stem cell growth factor project, biochemical, small-molecule microarray, fluorescence 635/667 (AID 1064); details: higher = more signal;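 also: measures binding of the biotinylated anti-FSTL3 antibody to printed compounds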
[2] = binders from COS7 lysate, DM2A8 probe, primary screen, torsin A project, cell lysate, small-molecule microarray, fluorescence 635/667 (AID 1065); details: higher = more signal, COS7 lysate expressing mutant human TOR1A
[3] = binders of probe aFGF2 on microarray, primary screen, stem cell growth factor project, biochemical, small-molecule microarray, fluorescence 635/667 (AID 1067); details: higher = more signal;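 also: measures binding of biotinylated aFGF2 protein to printed compounds on slides; z-score merges feature fluorescence and signal-to-noise across triplicate slides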
[4] = binders of probe aFGF10 on microarray, primary screen, stem cell growth factor project, biochemical, small-molecule microarray, fluorescence 635/667 (AID 1071); details: higher = more signal;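 also: score merges 667 nm spot intensity and signal to noise from triplicate slides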
[5] = target: Neurogenic locus notch homolog protein 2 (Homo sapiens) (UniProt Q04721); assay: Notch2 binders on small-molecule microarrays, primary screen, biochemical, small-molecule microarray, 635 nm fluorescence, stem cell growth factors (AID 1073); details: Notch2 binding, higher = more signal
[6] = target: Pro-neuregulin-1, membrane-bound isoform (Homo sapiens) (UniProt Q02297); assay: NRG1 binders on small-molecule microarrays, primary screen, psychiatric disease protein project, biochemical, small-molecule microarray, fluorescence 635/667 (AID 1075); details: NRG1 binding, 635 nm fluorescence, higher = more signal;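 also: score combines 667 nm spot fluorescence with signal to noise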
[7] = tested on: Neuregulin-1 EGF-like domain; assay: binders of neuregulin-1 EGF-like domain, primary screen, biochemical, small-molecule microarray, 635 nm fluorescence (AID 1081); details: small-molecule microarray binding, higher = more signal;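 also: binding of the protein to compounds printed on small-molecule microarray slides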
[8] = FRG1 promoter luciferase signal modulators, primary screen, FRG1 inhibition for FSHD, cell-based, C2C12 myotubes, firefly/Renilla luciferase, luminescence (AID 1084); details: higher = more signal, called active from +8 up or from −8 down
[9] = binders of probe aFST on microarray, primary screen, stem cell growth factor project, biochemical, small-molecule microarray, fluorescence 635/667 (AID 1086); details: higher = more signal;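 also: score merges 667 nm fluorescence with signal-to-noise of each printed compound spot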
[10] = binders of probe aHhip on microarray, primary screen, stem cell growth factor project, biochemical, small-molecule microarray, fluorescence 635/667 (AID 1087); details: higher = more signal;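 also: score merges spot fluorescence at 667nm with spot signal to noise ratio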
[11] = tested on: PRMT1 (protein arginine N-methyltransferase 1); assay: PRMT1 binders on small-molecule microarrays, primary screen, biochemical, small-molecule microarray, 635 nm fluorescence (AID 1088); details: small-molecule microarray binding, higher = more signal;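 also: binding of Prmt1 protein to compounds spotted on small-molecule microarray slides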
[12] = yeast growth modulation, basal conditions, primary screen, YJM789 clinical isolate, OD600, 24 h (AID 1089);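 also: growth of clinical yeast isolate S. cerevisiae YJM 789 seeded 1000 cells per well; test concentration not given here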; details: S. cerevisiae YJM789 growth, higher = more signal, called active from +8 up or from −8 down
[13] = fission yeast growth modulation, primary screen, strain 972, OD600, 24 h, no modulator (AID 1090);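 also: basal condition with compound alone and no growth modifier present; test concentration not given here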; details: S. pombe 972 growth, higher = more signal, called active from +8 up or from −8 down
[14] = S. cerevisiae growth modulation with rapamycin, primary screen, strain BY4716, OD600, 96 h (AID 1091); details: higher = more signal, called active from +8 up or from −8 down; also: test concentration not given here
[15] = target: Torsin-1A-interacting protein 2 (Homo sapiens) (UniProt Q8NFQ8); assay: LULL1 binders on small-molecule microarray, primary screen, cell lysate, human LULL1 lysate, 635/667 nm fluorescence (AID 1092); details: hLULL1 lysate binding, 635 nm fluorescence, higher = more signal;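 also: probe is lysate of COS7 cells overexpressing human LULL1; score merges per-feature 667 nm fluorescence with signal-to-noise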
[16] = E. coli growth modulation, two-sided OD650, primary screen, E. coli filamentation project, strain DRC41, 24 h (AID 1093); details: OD650, 24 h, higher = more signal, called active from +8 up or from −8 down;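 also: MC1000 strain lacking acrAB efflux and sulA so SOS filamentation is blocked; test concentration not given here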
[17] = small-molecule microarray binders of probe aLefty2, primary screen, biochemical, biotinylated probe, 635/667 nm fluorescence (AID 1094); details: higher = more signal;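 also: score merges spot fluorescence near 667 nm with spot signal-to-noise ratio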
[18] = tested on: Noggin (protein binding on small-molecule microarray); assay: Noggin binders on small-molecule microarray, primary screen, biochemical, 635/667 nm fluorescence (AID 1095); details: 635 nm fluorescence, higher = more signal;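 also: score merges 667 nm feature fluorescence with signal to noise over triplicate slides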
[19] = target: Neurogenic locus notch homolog protein 3 (Homo sapiens) (UniProt Q9UM47); assay: NOTCH3 binders on small-molecule microarray, primary screen, biochemical, 635/667 nm fluorescence (AID 1096); details: NOTCH3 binding, 635 nm fluorescence, higher = more signal
[20] = small-molecule microarray binders of probe aEGFR, primary screen, biochemical, biotinylated probe, 635/667 nm fluorescence (AID 1097); details: higher = more signal;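 also: probe is a biotinylated anti-EGFR antibody binding compounds printed on slides; score combines fluorescence near 667 nm and signal to noise of each spot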

Pro-neuregulin-1, membrane-bound isoform (Homo sapiens), sequence (Q02297 whole entry, looked up, the tested form may be a part, canonical isoform): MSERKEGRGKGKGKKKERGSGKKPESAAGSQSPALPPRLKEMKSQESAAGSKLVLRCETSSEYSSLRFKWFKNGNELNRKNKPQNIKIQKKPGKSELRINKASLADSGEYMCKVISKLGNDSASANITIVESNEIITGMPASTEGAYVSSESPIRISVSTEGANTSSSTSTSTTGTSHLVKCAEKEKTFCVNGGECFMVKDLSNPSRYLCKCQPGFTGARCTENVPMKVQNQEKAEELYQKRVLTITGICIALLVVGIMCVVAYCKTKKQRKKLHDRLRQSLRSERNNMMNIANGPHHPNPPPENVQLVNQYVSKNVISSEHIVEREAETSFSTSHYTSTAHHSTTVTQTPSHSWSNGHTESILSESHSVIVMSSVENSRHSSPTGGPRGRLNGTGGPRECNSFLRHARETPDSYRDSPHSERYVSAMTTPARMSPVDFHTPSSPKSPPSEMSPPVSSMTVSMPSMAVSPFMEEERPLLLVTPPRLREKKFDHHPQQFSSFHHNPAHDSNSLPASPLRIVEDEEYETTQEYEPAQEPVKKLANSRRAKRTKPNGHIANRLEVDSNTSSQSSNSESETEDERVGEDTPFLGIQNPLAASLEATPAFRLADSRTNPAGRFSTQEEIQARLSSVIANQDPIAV
Torsin-1A-interacting protein 2 (Homo sapiens), sequence (Q8NFQ8 whole entry, looked up): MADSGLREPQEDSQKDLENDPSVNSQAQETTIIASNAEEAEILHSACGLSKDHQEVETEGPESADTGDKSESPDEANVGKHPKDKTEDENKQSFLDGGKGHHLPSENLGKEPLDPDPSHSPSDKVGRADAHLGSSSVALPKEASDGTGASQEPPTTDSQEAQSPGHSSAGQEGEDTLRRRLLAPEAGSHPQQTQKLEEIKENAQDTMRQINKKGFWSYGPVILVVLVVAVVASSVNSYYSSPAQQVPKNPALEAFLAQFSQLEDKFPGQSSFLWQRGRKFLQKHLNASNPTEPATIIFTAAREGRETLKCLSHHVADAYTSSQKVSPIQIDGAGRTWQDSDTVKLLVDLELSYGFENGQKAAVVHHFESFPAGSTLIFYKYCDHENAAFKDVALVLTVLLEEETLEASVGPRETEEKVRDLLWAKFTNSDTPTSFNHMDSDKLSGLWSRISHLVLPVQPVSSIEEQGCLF
Neurogenic locus notch homolog protein 2 (Homo sapiens), sequence (Q04721 whole entry, looked up, canonical isoform): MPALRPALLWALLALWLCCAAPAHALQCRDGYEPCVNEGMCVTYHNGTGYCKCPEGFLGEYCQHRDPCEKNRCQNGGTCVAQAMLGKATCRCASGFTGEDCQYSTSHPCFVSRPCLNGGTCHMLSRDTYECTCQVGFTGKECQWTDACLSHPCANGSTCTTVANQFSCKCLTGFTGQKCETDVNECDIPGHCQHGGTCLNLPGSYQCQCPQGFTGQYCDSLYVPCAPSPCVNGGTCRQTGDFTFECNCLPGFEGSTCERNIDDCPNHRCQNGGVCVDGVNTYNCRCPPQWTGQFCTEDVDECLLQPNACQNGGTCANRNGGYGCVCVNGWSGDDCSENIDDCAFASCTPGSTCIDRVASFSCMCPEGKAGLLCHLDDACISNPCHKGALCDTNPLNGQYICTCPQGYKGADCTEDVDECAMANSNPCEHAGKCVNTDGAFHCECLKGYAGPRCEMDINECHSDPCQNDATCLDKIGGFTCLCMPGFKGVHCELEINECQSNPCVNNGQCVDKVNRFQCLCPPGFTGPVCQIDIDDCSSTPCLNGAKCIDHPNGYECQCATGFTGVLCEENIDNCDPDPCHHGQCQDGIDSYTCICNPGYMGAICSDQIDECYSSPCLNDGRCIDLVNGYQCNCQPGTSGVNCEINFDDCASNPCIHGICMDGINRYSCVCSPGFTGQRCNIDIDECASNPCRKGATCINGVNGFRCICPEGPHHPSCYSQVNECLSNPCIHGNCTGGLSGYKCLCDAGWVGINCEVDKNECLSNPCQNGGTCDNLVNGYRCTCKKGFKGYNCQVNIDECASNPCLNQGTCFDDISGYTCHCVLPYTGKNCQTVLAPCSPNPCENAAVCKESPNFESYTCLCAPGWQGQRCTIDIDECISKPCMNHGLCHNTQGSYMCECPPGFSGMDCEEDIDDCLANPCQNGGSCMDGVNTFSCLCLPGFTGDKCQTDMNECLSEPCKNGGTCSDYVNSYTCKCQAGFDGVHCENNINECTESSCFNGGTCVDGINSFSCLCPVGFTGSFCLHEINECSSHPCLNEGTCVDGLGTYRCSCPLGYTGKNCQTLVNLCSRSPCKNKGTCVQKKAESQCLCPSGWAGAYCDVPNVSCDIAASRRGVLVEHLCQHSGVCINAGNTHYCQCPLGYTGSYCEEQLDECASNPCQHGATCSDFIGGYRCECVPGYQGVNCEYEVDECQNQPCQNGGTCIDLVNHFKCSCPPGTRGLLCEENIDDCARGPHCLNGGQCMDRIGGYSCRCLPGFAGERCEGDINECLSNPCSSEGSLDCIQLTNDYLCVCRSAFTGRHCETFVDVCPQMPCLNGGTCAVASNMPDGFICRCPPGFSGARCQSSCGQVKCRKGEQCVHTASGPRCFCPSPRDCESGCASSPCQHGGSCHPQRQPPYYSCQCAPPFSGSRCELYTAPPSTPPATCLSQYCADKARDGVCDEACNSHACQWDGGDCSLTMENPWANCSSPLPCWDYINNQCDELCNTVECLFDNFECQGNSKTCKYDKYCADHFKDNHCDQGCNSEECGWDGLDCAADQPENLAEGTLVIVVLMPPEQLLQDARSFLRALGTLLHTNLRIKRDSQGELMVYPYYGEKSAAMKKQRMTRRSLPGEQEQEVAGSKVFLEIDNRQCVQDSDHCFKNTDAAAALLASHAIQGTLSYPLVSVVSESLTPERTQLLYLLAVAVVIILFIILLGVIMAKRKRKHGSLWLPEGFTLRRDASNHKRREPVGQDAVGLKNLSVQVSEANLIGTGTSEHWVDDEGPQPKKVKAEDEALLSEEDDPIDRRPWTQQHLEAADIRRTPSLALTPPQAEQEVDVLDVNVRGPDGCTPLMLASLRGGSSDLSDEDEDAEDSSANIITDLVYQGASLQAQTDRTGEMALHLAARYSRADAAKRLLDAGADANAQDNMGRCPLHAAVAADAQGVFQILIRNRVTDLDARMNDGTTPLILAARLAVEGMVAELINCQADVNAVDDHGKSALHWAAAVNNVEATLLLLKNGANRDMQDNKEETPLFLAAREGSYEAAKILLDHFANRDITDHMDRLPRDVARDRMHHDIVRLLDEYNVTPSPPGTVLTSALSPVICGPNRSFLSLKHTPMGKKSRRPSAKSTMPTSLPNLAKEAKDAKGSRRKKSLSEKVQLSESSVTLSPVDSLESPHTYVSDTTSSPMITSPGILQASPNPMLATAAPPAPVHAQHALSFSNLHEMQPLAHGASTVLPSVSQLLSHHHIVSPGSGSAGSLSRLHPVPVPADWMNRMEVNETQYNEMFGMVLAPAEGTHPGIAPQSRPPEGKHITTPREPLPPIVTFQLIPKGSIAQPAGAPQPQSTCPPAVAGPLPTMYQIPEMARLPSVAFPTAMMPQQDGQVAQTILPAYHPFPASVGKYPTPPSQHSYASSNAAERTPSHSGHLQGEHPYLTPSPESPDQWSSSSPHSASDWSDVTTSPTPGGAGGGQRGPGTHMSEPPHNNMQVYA

| SMILES | composite z-score [1] | composite z-score [2] | composite z-score [3] | composite z-score [4] | composite z-score [5] | composite z-score [6] | composite z-score [7] | z-score [8] | composite z-score [9] | composite z-score [10] | composite z-score [11] | z-score [12] | z-score [13] | z-score [14] | composite z-score [15] | z-score [16] | composite z-score [17] | composite z-score [18] | composite z-score [19] | composite z-score [20] |
| --- | --- | --- | --- | --- | --- | --- | --- | --- | --- | --- | --- | --- | --- | --- | --- | --- | --- | --- | --- | --- |
| Cc1ccc(C(C)CC(O)C2C=CC3C(=O)N(C)C(=O)C3N2Nc2ccccc2)o1 (stereo not given) | -0.138 | 0.0897 | 0.0876 | 0.75 | 1.44 | 0.812 | 1.09 | 0.651 (inactive) | 1.44 | -0.0994 | 1.55 | 0.121 (inactive) | 0.388 (inactive) | 0.651 (inactive) | 0.788 | -1.47 (inactive) | 0.0997 | 0.555 | 1.07 | -0.0167 |
| CCOC(=O)C[C@H]1[C@H](OC(=O)Cc2ccc3c(c2)OCO3)[C@@H](NC(=O)Cc2ccc(OC)cc2)c2cc(OCCCO)ccc2N1C(=O)Cc1ccc(OC)cc1 | -0.199 | 0.225 | -0.128 | 0.209 | 0.121 | 0.007 | 0.501 | -3.1 (inactive) | 0.255 | 0.132 | 0.433 | -0.449 (inactive) | 0.531 (inactive) | -0.495 (inactive) | 1.3 | 0.503 (inactive) | -0.0616 | -0.102 | 0.194 | -0.157 |
| CC(C)=CCCC(C)=CC(O)C1C=CC2C(=O)NC(=O)C2N1Nc1ccccn1 (stereo not given) | -0.631 | 1.6 | 0.059 | 1.16 | 1.57 | 0.966 | 1.23 | -0.385 (inactive) | 1.21 | -0.109 | 1.56 | -1.17 (inactive) | 0.504 (inactive) | -0.952 (inactive) | 1.8 | -0.978 (inactive) | 0.212 | 1.36 | 1.11 | 0.186 |
| CCCC#C[Si](O[C@H](CC)c1cn(Cc2ccccc2)nn1)(C(C)C)C(C)C | -0.0658 | 0.0418 | 0.0252 | 0.435 | 0.734 | 0.53 | 1.02 | 0.403 (inactive) | 0.278 | -0.166 | 1.49 | -1.25 (inactive) | -14.6 (active) | -3.55 (inactive) | 1.72 | 0.657 (inactive) | 0.052 | 1.31 | 1.09 | 0.0458 |
| NC(=O)N1C(=O)C2C(C1=O)C1C=C(CCCO)C2C(c2ccc(CN3CCCC3)cc2)N1Cc1cc2c(cc1Br)OCO2 (stereo not given) | 0.117 | 0.19 | -0.0909 | -0.0906 | -0.362 | -0.311 | 0.626 | -0.905 (inactive) | -0.369 | -0.476 | 0.964 | -2.23 (inactive) | -0.251 (inactive) | -0.665 (inactive) | 0.835 | 0.181 (inactive) | -0.128 | 0.208 | -0.788 | -0.211 |
